The values that follow come from PubChem BioAssay.

The nature of experiment [1]: E. coli DRC41 culture turbidity changes, primary screen, E. coli filamentation inducer project, strain DRC41, OD650, 48 h (AID 1152).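 Note: E. coli MC1000 strain DRC41 lacking acrAB efflux pump and sulA.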 The settings on record: E. coli DRC41 (acrAB sulA), higher = more signal, called active from +8 up or from −8 down.
Experiment [2] in a line: small-molecule binders of probe aLefty1, primary screen, biochemical, small-molecule microarray, 635/667 nm fluorescence (AID 1153).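 Note: score merges spot fluorescence with signal-to-noise ratio from the scanned slide images.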 To be noted: higher = more signal.
The nature of experiment [3]: PSAC antagonists in infected red cells, primary screen, cell-based, P. falciparum Indochina, OD700, 1 h (AID 1154). The settings on record: P. falciparum Indochina infected RBC osmotic lysis, higher = more signal, called active from +8 up or from −8 down.
Experiment [4] in a line: PSAC antagonists in infected red cells, primary screen, cell-based, P. falciparum Indochina, OD700, 2 h (AID 1155).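 Note: lysis reports solute entry through the parasite surface anion channel PSAC; channel blockers reduce lysis of infected cells.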 To be noted: P. falciparum Indochina infected erythrocytes, osmotic lysis OD700; higher = more signal, called active from +8 up or from −8 down.
The nature of experiment [5]: osmotic lysis modulators in infected erythrocytes, primary screen, PSAC antagonist project, cell-based, P. falciparum Indochina, OD700, 3 h (AID 1156). The settings on record: higher = more signal, called active from +8 up or from −8 down.
Experiment [6] is described as follows: PSAC antagonists in infected red cells, primary screen, cell-based, P. falciparum Indochina, OD700, 18 h (AID 1157). The settings on record: P. falciparum Indochina infected erythrocytes, osmotic lysis OD700, 18 h; higher = more signal, called active from +8 up or from −8 down.
The nature of experiment [7]: modulators of S6 phosphorylation in cells, primary screen, cell-based, A549, cytoblot, luminescence, serum-stimulated (AID 1158).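 Note: serum-stimulated A549 lung adenocarcinoma cells; signal is phosphorylated S6 detected by cytoblot immunostaining with HRP secondary.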 To be noted: A549 phospho-S6 cytoblot, 5 h, higher = more signal.
The target in experiment [8] is NADPH oxidase 2 (Homo sapiens) (UniProt P04839). Briefly: NOX2-dependent H2O2 signal modulators, primary screen, NOX inhibitor project, cell-based, HEK293-NOX2, PMA-stimulated, Amplex Red fluorescence (AID 1159). Note: test concentration not given here. To be noted: 45 min, higher = more signal, called active from +8 up or from −8 down.
Sequence of NADPH oxidase 2 (Homo sapiens) (P04839 whole entry, looked up): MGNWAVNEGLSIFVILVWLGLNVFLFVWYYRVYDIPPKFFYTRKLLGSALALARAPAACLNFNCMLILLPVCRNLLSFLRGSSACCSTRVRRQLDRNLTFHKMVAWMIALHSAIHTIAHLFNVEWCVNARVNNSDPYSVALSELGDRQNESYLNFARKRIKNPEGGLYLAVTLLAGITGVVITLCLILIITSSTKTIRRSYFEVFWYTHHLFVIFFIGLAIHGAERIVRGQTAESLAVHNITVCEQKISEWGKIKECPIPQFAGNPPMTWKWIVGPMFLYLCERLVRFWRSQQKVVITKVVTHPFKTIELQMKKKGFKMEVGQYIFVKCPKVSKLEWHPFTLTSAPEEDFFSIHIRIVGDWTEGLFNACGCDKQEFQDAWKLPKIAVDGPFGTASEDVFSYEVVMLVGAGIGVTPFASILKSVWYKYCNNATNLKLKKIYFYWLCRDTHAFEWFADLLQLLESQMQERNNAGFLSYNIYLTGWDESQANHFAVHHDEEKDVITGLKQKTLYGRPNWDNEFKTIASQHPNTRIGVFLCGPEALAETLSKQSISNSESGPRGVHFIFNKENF
Experiment [9] concerns the target NADPH oxidase 4 (Homo sapiens) (UniProt Q9NPH5). Briefly: NOX4-dependent H2O2 signal modulators, primary screen, NOX inhibitor project, cell-based, HEK293-NOX4, tetracycline-induced, Amplex Red fluorescence (AID 1160). To be noted: 45 min, higher = more signal, called active from +8 up or from −8 down.
Experiment [10] deals with NADPH oxidase 5 (Homo sapiens) (UniProt Q96PH1). Kind of experiment: NOX5-dependent H2O2 signal modulators, primary screen, NOX inhibitor project, cell-based, HEK293-NOX5, Amplex Red fluorescence (AID 1161). To be noted: HEK293-NOX5, ionomycin, 45 min, higher = more signal.
Sequence of NADPH oxidase 5 (Homo sapiens) (Q96PH1 whole entry, looked up): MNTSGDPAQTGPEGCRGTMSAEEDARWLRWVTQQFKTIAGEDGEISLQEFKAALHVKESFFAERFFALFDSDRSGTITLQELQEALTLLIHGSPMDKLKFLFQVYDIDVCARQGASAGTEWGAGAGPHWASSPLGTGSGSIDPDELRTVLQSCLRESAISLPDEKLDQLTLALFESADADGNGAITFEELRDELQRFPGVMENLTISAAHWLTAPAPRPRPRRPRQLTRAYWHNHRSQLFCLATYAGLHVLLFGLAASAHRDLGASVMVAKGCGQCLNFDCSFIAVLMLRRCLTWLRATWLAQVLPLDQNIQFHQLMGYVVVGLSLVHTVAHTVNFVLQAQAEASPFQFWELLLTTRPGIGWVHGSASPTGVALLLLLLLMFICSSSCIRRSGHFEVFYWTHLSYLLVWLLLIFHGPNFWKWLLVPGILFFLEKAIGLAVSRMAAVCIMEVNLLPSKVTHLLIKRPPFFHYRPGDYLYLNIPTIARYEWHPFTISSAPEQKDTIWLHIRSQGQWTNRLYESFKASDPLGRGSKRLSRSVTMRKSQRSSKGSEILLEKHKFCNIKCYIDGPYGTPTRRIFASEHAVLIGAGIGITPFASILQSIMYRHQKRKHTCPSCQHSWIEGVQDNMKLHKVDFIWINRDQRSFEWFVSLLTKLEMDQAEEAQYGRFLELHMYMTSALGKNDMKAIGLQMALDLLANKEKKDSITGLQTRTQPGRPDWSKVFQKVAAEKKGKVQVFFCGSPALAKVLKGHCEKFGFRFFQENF
Experiment [11] is described as follows: A549 cell viability effects, profiling panel, calcein-AM fluorescence, 48 h, basal (AID 1162). Note: test concentration not given here. The settings on record: higher = more signal.
The nature of experiment [12]: adipocyte viability effects, profiling panel, cell-based, 3T3-L1 adipocytes, calcein-AM fluorescence, 48 h, basal (AID 1163). Note: test concentration not given here. The settings on record: 3T3-L1 adipocytes viability, higher = more signal.
A short description of experiment [13]: HepG2 cell viability effects, profiling panel, calcein-AM fluorescence, 48 h, basal (AID 1164). Note: test concentration not given here. To be noted: higher = more signal.
The nature of experiment [14]: MM1S cell viability effects, profiling panel, calcein-AM fluorescence, 48 h, basal (AID 1165).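 Note: viability of MM1S multiple myeloma cells under basal unstimulated conditions; test concentration not given here.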 To be noted: higher = more signal.
A short description of experiment [15]: basal RPMI8226 viability, no added stimulus, profiling panel, cell-based, calcein-AM fluorescence, 48 h, PK04 Diversity Set (AID 1166).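 Note: cells grown under basal conditions without added stimulus; test concentration not given here.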 To be noted: RPMI8226 myeloma viability, higher = more signal.
The nature of experiment [16]: basal HepG2 mitochondrial membrane potential changes, profiling panel, cell-based, JC-1 fluorescence, 24 h, 100 nL compound (AID 1167). Note: test concentration not given here. To be noted: higher = more signal.
A short description of experiment [17]: basal 3T3-L1 adipocyte mitochondrial potential changes, profiling panel, cell-based, JC-1 fluorescence, 3T3-L1 adipocytes, 24 h, 100 nL compound (AID 1168). Note: test concentration not given here. To be noted: JC-1 mitochondrial fluorescence, higher = more signal, called active from +8 up or from −8 down.
Experiment [18] is described as follows: basal RPMI8226 mitochondrial membrane potential changes, profiling panel, cell-based, JC-1 fluorescence, 24 h, 100 nL compound (AID 1169). Note: test concentration not given here. The settings on record: RPMI8226 myeloma, JC-1 mitochondrial potential fluorescence, higher = more signal.
Experiment [19] can be described thus: basal MM1S mitochondrial membrane potential changes, profiling panel, cell-based, JC-1 fluorescence, 24 h, 100 nL compound (AID 1170). Note: test concentration not given here. To be noted: higher = more signal.
The nature of experiment [20]: A549 lung cancer cell viability effects, profiling panel, resazurin fluorescence, 24 h, PK04 Diversity Set (AID 1171). Note: test concentration not given here. To be noted: higher = more signal, called active from +8 up or from −8 down.

Calls of active or inactive are those of the source.

Sequence of NADPH oxidase 4 (Homo sapiens) (Q9NPH5 whole entry, looked up): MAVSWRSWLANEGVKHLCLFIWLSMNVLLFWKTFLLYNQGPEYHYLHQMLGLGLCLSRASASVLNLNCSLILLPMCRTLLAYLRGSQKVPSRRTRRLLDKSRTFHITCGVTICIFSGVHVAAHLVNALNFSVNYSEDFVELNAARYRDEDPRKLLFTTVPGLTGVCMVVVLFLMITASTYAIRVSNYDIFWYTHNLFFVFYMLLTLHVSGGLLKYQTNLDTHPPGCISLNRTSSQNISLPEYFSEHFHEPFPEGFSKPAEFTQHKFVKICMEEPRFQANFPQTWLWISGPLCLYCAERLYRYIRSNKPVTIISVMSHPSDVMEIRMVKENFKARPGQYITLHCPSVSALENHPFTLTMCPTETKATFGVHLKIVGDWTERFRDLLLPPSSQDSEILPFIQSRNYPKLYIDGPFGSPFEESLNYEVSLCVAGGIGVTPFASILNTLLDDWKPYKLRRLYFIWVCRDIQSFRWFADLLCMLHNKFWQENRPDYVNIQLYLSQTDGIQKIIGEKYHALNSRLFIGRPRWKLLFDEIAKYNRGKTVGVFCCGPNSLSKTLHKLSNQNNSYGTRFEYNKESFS

For the molecule `Cc1ccc(F)cc1S(=O)(=O)N[C@@H]1CCN(Cc2ccc3c(c2)OCO3)C1`, the z-score was -3.25 (inactive) in [1]; 1.36 (inactive) in experiment [3]; 0.491 (inactive) in [4]; 0.076 (inactive) in experiment [5]; 0.329 (inactive) in experiment [6]; -0.0688 in experiment [7]. Moreover, the z-score in experiment [8] was -0.438 (inactive); in experiment [9], -0.228 (inactive); in experiment [10], -0.687; in [11], 0.923; in [12], -0.447; in experiment [13], 0.326. Further, the z-score in experiment [14] was 0.361; in experiment [15], -0.525; in [16], -0.184; in experiment [17] it was -0.0208 (inactive); in experiment [18], 0.302; in experiment [19], -0.591. The z-score in experiment [20] is -0.156 (inactive). In [2], the composite z-score is -0.0984.
As for `CC(C)C(=C=CC[C@@H](O)c1cccc(OCCO)c1)CCO`, the z-score was 0.838 (inactive) in [1]; 2.96 (inactive) in [3]; 0.108 (inactive) in experiment [4]; 0.607 (inactive) in [5]; 0.233 (inactive) in experiment [6]; 0.617 in [7]. Further, the z-score was -0.841 (inactive) in [8]; -0.471 (inactive) in experiment [9]; -1.26 in experiment [10]; 0.418 in [11]; 0.114 in experiment [12]; 0.785 in experiment [13]. The z-score in experiment [14] was 0.753; in experiment [15], -0.25; in experiment [16], 0.436; in [17], 0.258 (inactive); in experiment [18] it was 0.314; in experiment [19], -1.18. For the same molecule, the z-score in experiment [20] is 0.625 (inactive). This molecule also gave a composite z-score in [2] of 0.0919.
Regarding `C=CCC(OC(C)=O)[C@@H]1[C@@H](N(Cc2ccc(-c3ccccc3)cc2)C(=O)c2ccc(-c3ccccc3)cc2)c2cc(OCCCO)ccc2N1C(=O)c1ccc2ccccc2n1` (stereo not given in full), the z-score is 0.803 (inactive) in experiment [1]; 0.135 (inactive) in experiment [3]; 0.078 (inactive) in experiment [4]; -0.452 (inactive) in [5]; -0.033 (inactive) in [6]; 0.364 in [7]. For the same molecule, the z-score in experiment [8] is 1.18 (inactive); in experiment [9], 1.33 (inactive); in [10], 1.17; in [11], 0.393; in [12], 0.167; in experiment [13], 0.486. Besides, the z-score in [14] is -0.265; in [15], -0.189; in experiment [16], 2.22; in [17] it was -0.124 (inactive); in experiment [18] it was -0.742; in [19], -0.133. Further, the z-score in experiment [20] is 1.67 (inactive). This molecule gave a composite z-score in experiment [2] of 0.026.
Take `COc1ccccc1CN1C(=O)c2ccccc2[C@@H](C(=O)NCCCN(C)C)[C@@H]1c1ccc(CO)cc1`: the z-score is 1.21 (inactive) in experiment [1]; 2.02 (inactive) in [3]; -0.141 (inactive) in [4]; 0.445 (inactive) in [5]; -0.583 (inactive) in experiment [6]; 0.506 in experiment [7]. Besides, the z-score in experiment [8] was 0.676 (inactive); in experiment [9], -0.436 (inactive); in [10] it was -2.04; in experiment [11], 1.29; in experiment [12], 0.608; in experiment [13], 1.07. For the same molecule, the z-score in experiment [14] is 0.376; in experiment [15], 0.0552; in [16], 3.31; in [17], 0.629 (inactive); in [18] it was 0.262; in experiment [19], 0.325. Besides, the z-score in [20] was 0.997 (inactive). This molecule also showed a composite z-score in experiment [2] of -0.552.
In the case of `CC(C)CNC(=O)[C@@H]1c2ccccc2C(=O)N(Cc2ccccc2)[C@H]1c1ccc(CO)cc1`, the z-score is -0.603 (inactive) in experiment [1]; 1.49 (inactive) in [3]; 0.294 (inactive) in experiment [4]; 2.44 (inactive) in experiment [5]; 0.769 (inactive) in experiment [6]; -0.316 in [7]. Moreover, the z-score in [8] is -0.638 (inactive); in [9] it was -1.24 (inactive); in experiment [10], -3.17; in experiment [11], -0.412; in experiment [12], 0.175; in experiment [13] it was -0.345. The z-score is 0.0234 in experiment [14]; 0.65 in experiment [15]; 0.508 in experiment [16]; -0.526 (inactive) in experiment [17]; 0.146 in experiment [18]; -0.139 in experiment [19]. Besides, the z-score in experiment [20] was 0.678 (inactive). The composite z-score in experiment [2] was -0.106.
In the case of `O=C1OCCC=C[C@H]2OC34C=CCN(CCN5CCOCC5)C(=O)[C@H]3N(CCCO)C(=O)[C@@H]4C12` (stereo not given in full), the z-score was 0.274 (inactive) in [1]; 0.377 (inactive) in [3]; -1.35 (inactive) in [4]; 0.901 (inactive) in experiment [5]; -1.73 (inactive) in [6]; 0.41 in [7]. The z-score was -0.433 (inactive) in experiment [8]; -1.97 (inactive) in [9]; -0.183 in [10]; 0.531 in [11]; 0.473 in [12]; 0.127 in experiment [13]. The z-score in experiment [14] is -0.0305; in experiment [15], -0.0605; in experiment [16] it was -0.338; in experiment [17], 1.33 (inactive); in [18], 0.398; in experiment [19] it was -0.139. Moreover, the z-score in experiment [20] was -0.784 (inactive). This molecule also came in with a composite z-score in experiment [2] of -0.0464.
Turning to `CN(C)CCCNC(=O)[C@@]1(Cc2ccccc2I)c2ccccc2C(=O)N(Cc2ccccc2)[C@H]1c1ccc(CO)cc1`, the z-score was -0.206 (inactive) in experiment [1]; 1.88 (inactive) in [3]; 0.614 (inactive) in experiment [4]; -1.26 (inactive) in experiment [5]; 0.452 (inactive) in experiment [6]; -0.5 in experiment [7]. In addition, the z-score in experiment [8] was -8.23 (active); in experiment [9], -3.08 (inactive); in experiment [10] it was -1.71; in experiment [11], -2.02; in experiment [12], -0.826; in [13], -3.4. Besides, the z-score in experiment [14] was -3.73; in experiment [15], -3.31; in experiment [16], 0.601; in experiment [17], -0.354 (inactive); in experiment [18], -0.681; in [19] it was -1.54. Also, the z-score in [20] is -3.32 (inactive). The molecule further came in with a composite z-score in [2] of -0.729.
For `C=C(COC)/C(=C/C[C@@H](OC(C)=O)c1ccccc1OCCO)c1cc(C(=O)OC)ccc1OC`, the z-score in [1] is 0.0999 (inactive); in experiment [3], 17.2 (active); in experiment [4] it was 2.52 (inactive); in experiment [5], 1.68 (inactive); in experiment [6], 1.04 (inactive); in experiment [7] it was -0.0651. Also, the z-score in experiment [8] was 0.857 (inactive); in [9], -0.16 (inactive); in [10], -1.46; in [11], 1.2; in experiment [12], -2.49; in experiment [13] it was 0.5. For the same molecule, the z-score is -3.3 in [14]; -0.866 in [15]; 0.751 in experiment [16]; 0.00709 (inactive) in experiment [17]; -0.338 in experiment [18]; -0.875 in experiment [19]. In experiment [20], the z-score was 0.368 (inactive). The composite z-score in [2] came out at 0.0945.
As for `O=C1N(Cc2ccccc2)c2ccccc2[C@H]2OC(c3ccc(OCCCO)cc3)=N[C@@]12Cc1ccccc1`, the z-score is -0.456 (inactive) in experiment [1]; 28.7 (active) in experiment [3]; 25.3 (active) in [4]; 3.25 (inactive) in [5]; 2.26 (inactive) in [6]; 0.381 in experiment [7]. The z-score was -1.32 (inactive) in [8]; -0.641 (inactive) in [9]; -1.68 in experiment [10]; -1.22 in [11]; 1.93 in experiment [12]; -1.78 in experiment [13]. The z-score in [14] was -2.75; in experiment [15], -4.59; in experiment [16], -0.67; in [17], 1.56 (inactive); in [18], -1.26; in [19], -1.66. In experiment [20], the z-score was -2.1 (inactive). The molecule further displayed a composite z-score in experiment [2] of 0.31.
